Abeta yeast res: restores growth of yeast expressing A-beta42 peptide; Potency, µM (titrated, usually from 46.1 µM), usual class: activators; yeast expressing A-beta42, growth rescue, OD600, 48 h; response scale: 0% DMSO, 100% iron-clioquinol control; 0.063% of 410,000 active; AID 1347071; further: nearly all actives have a fitted effect of over 55% in size
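Growth rescue measured by 600 nm absorbance after 48 h yeast culture at 30 C with compound. Values normalized between DMSO and an equimolar ferric chloride plus clioquinol control.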
TDP-43 yeast inh: rescues yeast growth from TDP-43 toxicity | Potency, µM (titrated, usually from 46.1 µM), for the others: at the top dose growth rescue (activation), hits mostly activators | AID 652104 | TDP-43 expressing yeast growth rescue, BacTiter-Glo, 24 h | 1.8% of 410,000 active; further: % of control where 0% means no effect; nearly all actives have a fitted effect of over 50% in size
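Yeast cells expressing TDP-43 under galactose induction are exposed to compounds for 24 hr at 30 deg C. BacTiter-Glo luminescence measures growth, so protective compounds score as activators.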
aSyn rescue: rescues yeast growth from alpha-synuclein toxicity | Yeast expressing alpha-synuclein, growth rescue, BacTiter-Glo, 24 h | Potency, µM (series often up to 46.1 µM), for inactives: at the top dose growth rescue (activation), hits mostly activators | 0.14% of 370,000 active; further: % of control where 0% means no effect; nearly all actives have a fitted effect of over 65% in size
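Screening used galactose-induced yeast with toxic alpha-synuclein levels, exposed to compound for 24 hr at 30 deg C. Cell growth, read with BacTiter-Glo luminescence, gave the measured signal.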
FUS suppressor: suppressors of FUS proteinopathy in yeast. S. cerevisiae FUS-expressing, growth rescue, OD600, 24 h. Potency, µM (highest dose often 76.6 µM), hits mostly activators. 0.24% of 390,000 active;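 further: plate controls were DMSO vehicle for no effect and reference control for full effect; nearly all actives have a fitted effect of over 55% in size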
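Toxicity suppression screen in FUS-yeast. Cells induced with 2% galactose, starting OD 0.005, treated 24hr at 30C with compounds at multiple final concentrations; growth by OD600.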
* = called active by the depositor; ! = a repeat was not active. Compounds with a hit are over-represented: about 2.1% of the library has one in this group of screens. The call rests on the fitted dose curve; in most records, active means well fitted curve in the direction sought with a large enough effect; inconclusive means small, poorly fitted or top-dose-only effect, or another doubt; inactive means no such curve, though single readings can be large; an effect the other way counts as inactive or inconclusive. Potency means the concentration at half of the fitted maximal effect.

What do the screens show for `COc1ccc(C(=O)O/N=C(\N)c2ccc(Br)cc2)cc1`?
Abeta yeast res: inactive; TDP-43 yeast inh: 2.51µM*; aSyn rescue: -26.5%; FUS suppressor: inactive

How did Cc1ccc(CS(=O)(=O)c2ncc(Cl)c(C(=O)Nc3nnc(C(C)C)s3)n2)cc1 do in these assays?
Abeta yeast res: inactive; TDP-43 yeast inh: 14.1µM*; aSyn rescue: 19.7%; FUS suppressor: inactive

Results for Cc1oc(-c2ccccc2Cl)nc1CS(=O)CC(=O)N1CCN(c2cccc(C(F)(F)F)c2)CC1 (stereo not drawn) ?
Abeta yeast res: inactive; TDP-43 yeast inh: inconclusive; FUS suppressor: 25.1µM*

How did N/C(=N\OC(=O)c1ccc2ccccc2c1)c1cccc([N+](=O)[O-])c1 do in these assays?
Abeta yeast res: inactive; TDP-43 yeast inh: 22.4µM*; aSyn rescue: -34.3%; FUS suppressor: inactive

What do the screens show for `O=C(c1ccc2c(Cl)c3c(nc2c1)CCCC3)N1CCN(c2ccc(F)cc2)CC1`?
Abeta yeast res: inactive; TDP-43 yeast inh: 15.8µM*; aSyn rescue: -2.0%; FUS suppressor: inactive

What do the screens show for `N#Cc1ccccc1S(=O)(=O)N1CCN(c2nc(-c3cccs3)nc3ccccc23)CC1`?
aSyn rescue: -9.3%; FUS suppressor: inactive

Results for Clc1ccc(CSc2nnc(-c3ccncc3)o2)c(Cl)c1 ?
Abeta yeast res: inactive; TDP-43 yeast inh: 2.82µM*; FUS suppressor: inactive

Results for COc1ccc(-c2nc(C)c(CCNC(=O)c3cc(OC)c(OC)c(OC)c3)s2)cc1OC ?
Abeta yeast res: inactive; TDP-43 yeast inh: 5.2%; aSyn rescue: 3.1%; FUS suppressor: inactive

What do the screens show for `C[n+]1ccc(/C=C/c2ccc([N+](C)(C)C)cc2)c2ccccc21`?
aSyn rescue: -64.8%

What do the screens show for `CCc1ccc(N(CC)C(=O)Cn2nc(Cc3cccnc3)c3ccccc3c2=O)cc1`?
Abeta yeast res: inactive; TDP-43 yeast inh: 7.1%; FUS suppressor: inactive

What do the screens show for `Cn1nccc1-c1coc2c(C(=O)NCC3CCOCC3)cccc12`?
Abeta yeast res: inactive; TDP-43 yeast inh: 12.8%; aSyn rescue: -9.9%; FUS suppressor: inactive

How did CCOC(=O)N1CCN(S(=O)(=O)c2ccc(C(=O)NNc3nc4cc(C)cc(C)c4s3)cc2)CC1 do in these assays?
Abeta yeast res: inactive; TDP-43 yeast inh: 5.62µM*; aSyn rescue: 1.5%; FUS suppressor: inactive

What do the screens show for `COc1ccc(-c2csc3nc[nH]c(=O)c23)cc1OC`?
Abeta yeast res: inactive; TDP-43 yeast inh: -11.9%; aSyn rescue: -2.8%; FUS suppressor: inactive

Results for CCc1nnc(NC(=O)c2nc(S(=O)(=O)Cc3ccc(C)cc3)ncc2Cl)s1 ?
Abeta yeast res: inactive; TDP-43 yeast inh: 17.8µM*; aSyn rescue: 15.7%; FUS suppressor: inactive

What do the screens show for `CCCC(=O)N1CCN(c2nc3ccc(CC)cc3s2)CC1`?
Abeta yeast res: inactive; TDP-43 yeast inh: inconclusive; aSyn rescue: 3.1%; FUS suppressor: inactive

Results for Cn1cnnc1SCC(=O)Nc1sc2c(c1C(N)=O)CCC2 ?
Abeta yeast res: inactive; TDP-43 yeast inh: 0.0%; aSyn rescue: 2.3%; FUS suppressor: 7.08µM*

How did NC(=O)C1CCN(C2=C(Cl)C(=O)c3ccccc3C2=O)CC1 do in these assays?
Abeta yeast res: inactive; TDP-43 yeast inh: 12.6µM*; aSyn rescue: -3.9%; FUS suppressor: inactive

What do the screens show for `Nc1ccc(CNC(=O)OCC2c3ccccc3-c3ccccc32)cc1`?
Abeta yeast res: inactive; TDP-43 yeast inh: 14.1µM*; aSyn rescue: 8.2%; FUS suppressor: inconclusive

What do the screens show for `Cc1c(C(=O)NCCCN2CCCCC2)oc2ccc3c(c12)C(O)CC1(CCCCC1)O3` (stereo not drawn)?
Abeta yeast res: inactive; TDP-43 yeast inh: -2.0%; aSyn rescue: -1.7%; FUS suppressor: inactive

Results for O=[N+]([O-])c1ccc(/C=[N+](\[O-])CCO)o1 ?
Abeta yeast res: inactive; TDP-43 yeast inh: 11.2µM*; aSyn rescue: 22.5%; FUS suppressor: inactive

How did CCOc1ccc(N/C=C/C(=O)c2ccc(OC)c(OC)c2)cc1 do in these assays?
Abeta yeast res: inactive; TDP-43 yeast inh: 15.8µM*; aSyn rescue: inconclusive; FUS suppressor: inactive

How did O=C(NCCc1ccc(Cl)cc1)C(=O)NCC(c1ccco1)S(=O)(=O)c1ccc(Cl)cc1 (stereo not drawn) do in these assays?
Abeta yeast res: inactive; TDP-43 yeast inh: 15.1%; FUS suppressor: inactive

What do the screens show for `Brc1cc2c(cc1Br)OCCOCCOCCO2`?
Abeta yeast res: inactive; TDP-43 yeast inh: 20µM*; aSyn rescue: 0.1%; FUS suppressor: inactive

What do the screens show for `CC(=O)Nc1ccc(C2=CC(=O)C[C@H](c3ccc4c(c3)OCO4)C2)cc1`?
Abeta yeast res: inactive; TDP-43 yeast inh: 22.4µM*; aSyn rescue: -4.5%; FUS suppressor: inactive

How did O=C(COc1ccccc1)Nc1sc2c(c1C(=O)Nc1ccccc1)CCCCC2 do in these assays?
Abeta yeast res: inactive; TDP-43 yeast inh: 7.1%; FUS suppressor: inactive

What do the screens show for `COCC(=O)N[C@H]1C[C@@H]2O[C@@H](CO)CC[C@@H]2O[C@@H]1CCc1ccc(-c2ccccc2)cc1`?
FUS suppressor: inactive

What do the screens show for `O=C(N/N=C/c1cccc([N+](=O)[O-])c1O)c1cccs1`?
Abeta yeast res: inactive; TDP-43 yeast inh: 27.5%; aSyn rescue: 7.94µM*

How did C/C(N)=C(/C#N)C(=O)CSc1nnc(Nc2cccc(C)c2C)s1 do in these assays?
Abeta yeast res: inactive; TDP-43 yeast inh: 0.0%; aSyn rescue: -0.3%; FUS suppressor: inactive

What do the screens show for `O=C(NCCc1ccc(Cl)cc1)C1CCN(S(=O)(=O)c2ccc3[nH]ccc3c2)CC1`?
Abeta yeast res: inactive; TDP-43 yeast inh: 0.0%; FUS suppressor: inconclusive

How did Cc1c(C(=O)N2CCCC2)oc2c1-c1nn(CC(=O)NCc3ccccc3Br)cc1CC2 do in these assays?
Abeta yeast res: inactive; TDP-43 yeast inh: 29.3%; FUS suppressor: inactive

How did Cc1[nH]nc(N=CC2=C(O)CC(C)(C)CC2=O)c1-c1ccc(Cl)cc1 do in these assays?
Abeta yeast res: inactive; TDP-43 yeast inh: 15.8µM*!; aSyn rescue: inconclusive; FUS suppressor: inactive

What do the screens show for `Cc1ccc(-c2ccc(=O)n(CC(=O)NCCc3ccc(Cl)cc3)n2)cc1`?
Abeta yeast res: inactive; TDP-43 yeast inh: 22.4µM*; FUS suppressor: inactive

Results for Cc1ccc(NC(=O)CSc2nc(=O)cc(N)n2-c2ccccc2)cc1 ?
Abeta yeast res: inactive; TDP-43 yeast inh: 6.4%; aSyn rescue: 3.2%; FUS suppressor: inconclusive

What do the screens show for `CC1(C)NC(=O)N(CCCCOc2ccc(Br)cc2Cl)C1=O`?
Abeta yeast res: inactive; TDP-43 yeast inh: 12.6µM*; aSyn rescue: 18.6%; FUS suppressor: inactive

What do the screens show for `CC(C)Sc1ncc(Cl)c(C(=O)Nc2nc3ccc(S(C)(=O)=O)cc3s2)n1`?
Abeta yeast res: inactive; TDP-43 yeast inh: -6.5%; FUS suppressor: inactive

Results for Cc1noc(C)c1COc1ccc(CC(=O)NCCc2ccccc2)cc1 ?
Abeta yeast res: inactive; TDP-43 yeast inh: 0.7%; aSyn rescue: 5.5%; FUS suppressor: inactive
